According to PubChem BioAssay (EPA / NIEHS):
Where “and” joins values, the source holds several entries; their conditions need not be identical. Equal entries are not always repeated. Records with an inconclusive call do not appear. A structure can be active in one record and inactive in another. Calls of active or inactive are those of the source. The calls were made as follows: active = hit-call score of the fitted dose curve at least 0.9, where 1 is the maximum; inconclusive = response in the unintended direction; inactive = score below 0.9.

biological target: Cellular tumor antigen p53 (Homo sapiens) (UniProt P04637); assay: TOX21_p53_BLA_p3_ratio: Tox21 HCT-116 p53 Agonism Beta-lactamase Assay, Ratio, Phase 3 (AID 2283596)
Description: TOX21_p53_BLA_p3 is a cell-based, single-readout assay that uses HCT116, a human intestinal cell line, […] in a 1536-well plate.TOX21_p53_BLA_p3_ratio is an assay readout measuring reporter gene via receptor activity and designed using inducible reporter (beta lactamase induction) detected with GAL4 b-lactamase reporter gene. The signal is derived from the ratio of cleaved (ch2) to uncleaved (ch1) reporter gene substrate used as the measure of target activity.Data from the assay component TOX21_p53_BLA_p3_ratio was analyzed into 1 assay endpoint. This assay endpoint, TOX21_p53_BLA_p3_ratio, was analyzed in the positive analysis fitting direction relative to DMSO as the negative control and baseline of activity. Using a type of inducible reporter, gain-of-signal activity can be used to understand changes in the reporter gene as they relate to the gene TP53. Furthermore, this assay endpoint can be referred to as a primary readout, because this assay has produced multiple assay endpoints where this ratio serves a reporter gene function to understand target activity. To generalize the intended target to other relatable targets, this assay endpoint is annotated to the DNA binding intended target family, where the subfamily is tumor suppressor.
Thawing Method: Place 14 mL of pre-warmed thaw medium into a 15 mL of conical tub. Remove the vial of cells to be thawed from liquid nitrogen and thaw rapidly by placing at 37C in a water bath with gentle agitation for 1-2 minutes. Decontaminate the vial by wiping with 70% ethanol before opening in a biological safety cabinet. Transfer the vial contents drop-wise into 14 mL of thaw medium in a sterile 15-mL conical tub. Centrifuge cells at 900 rpm for 4 minutes and resuspend in thaw medium. Transfer contents to the T75 tissue culture flask containing Thaw Medium and place flask in a humidified 37C/5% CO2 incubator. Switch to growth medium at first passage.Propagation Method: Aspirate medium, rinse once in DPBS, add 0.25% Trypsin/EDTA and swirl to coat the cell evenly. Add an equal volume of Growth Medium to inactivate Trypsin after 2-3 minutes incubation at 37C. Centrifuge cells at 900 rpm for 4 minutes and resuspend in growth medium. Cell should be passage or fed at least twice a week.Assay Protocol: Harvest cells from culture in growth medium and resuspend in assay medium. 2.2 Dispense 4000 cells/5 uL/well into 1536-well black/clear bottom plates using a Multidrop dispenser. After the cells were incubated at 37C for 5 hours, 23 nL of compounds dissolved in DMSO were transferred to the assay plate by a PinTool resulting in a 217-fold dilution. Incubate the plates for 16 hours at 37C, 5% CO2. Add 1 uL of 6X LiveBLAzer FRET B/G (CCF4-AM) Substrate Mixture to each well using a BioRAPTR dispenser and incubate the plates at room temperature for 2 hours. Measure fluorescence intensity at 460 and 530 nm emission and 405 nm excitation by an Envision detector. Data is expressed as the ratio of 460nm/530nm emissions. Add 4 uL of Cell-titer Glo to each well using BioRAPTR and incubate the plates at room temperature for 2 hours. Measure fluorescence intensity by a VewLux plate reader.

Sequence of Cellular tumor antigen p53 (Homo sapiens) (P04637 whole entry, looked up, the tested form may be a part): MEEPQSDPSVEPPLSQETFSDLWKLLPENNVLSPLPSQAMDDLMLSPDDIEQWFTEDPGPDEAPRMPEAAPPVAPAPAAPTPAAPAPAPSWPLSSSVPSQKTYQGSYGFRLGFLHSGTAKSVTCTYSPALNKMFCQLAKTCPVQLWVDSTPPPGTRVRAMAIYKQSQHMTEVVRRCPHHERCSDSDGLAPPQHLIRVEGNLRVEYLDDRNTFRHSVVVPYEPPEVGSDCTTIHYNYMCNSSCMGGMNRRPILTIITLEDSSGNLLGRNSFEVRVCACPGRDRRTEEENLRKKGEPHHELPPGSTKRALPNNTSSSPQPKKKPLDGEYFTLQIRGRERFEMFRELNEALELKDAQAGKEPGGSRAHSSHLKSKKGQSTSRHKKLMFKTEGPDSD

Question: Which outcome does the source give for `O=c1cc(-c2ccc(O)cc2)oc2cc(O)cc(O)c12` here?
Answer: Its outcome is “inactive”.

Question: What about the AC50 of the same compound?
Answer: The AC50 was 14.6 µM (active).

Question: With `c1ccc2scnc2c1` as the compound, how does the outcome read?
Answer: Its outcome is “inactive”.

Question: Which outcome does the source give for `NC(=O)c1cnccn1` here?
Answer: The outcome was “inactive”.

Question: With `CC(C)(C)c1cccc(O)c1` as the compound, how does the outcome read?
Answer: Its outcome is “inactive”.

Question: `CCCCN(CCCC)CCCCCCN(CCCC)CCCC` was tested. Which outcome did it give?
Answer: Its outcome is “inactive”.

Question: Which outcome does the source give for `CC(=O)c1ccc(O)cc1` here?
Answer: The outcome was “inactive”.

Question: `C=C(C)C(=O)OCCN(C)C` was tested. Which outcome did it give?
Answer: Its outcome is “inactive”.

Question: With `CC(=O)Nc1cc(S(=O)(=O)O)cc2cc(S(=O)(=O)O)c(N=Nc3ccccc3)c(O)c12` as the compound, how does the outcome read?
Answer: Its outcome is “inactive”.

Question: For `CC(=O)C1=C(C)[C@@H]2C[C@@]3(C1)[C@H](C)CC[C@H]3C2(C)C`, which outcome is on record?
Answer: Its outcome is “inactive”.

Question: How did the outcome turn out when `CC(=O)c1cccnc1` was run?
Answer: Its outcome is “inactive”.

Question: For `OC[C@@H](O)[C@H](O)[C@@H](O)[C@@H](O)CO`, which outcome is on record?
Answer: The outcome was “inactive”.

Question: `O=C(OCc1ccccc1)c1ccccc1O` was tested. Which outcome did it give?
Answer: Its outcome is “inactive”.

Question: For `CCCCCCC(O)CCOC(C)=O` (stereo not given), which outcome is on record?
Answer: Its outcome is “inactive”.

Question: Which outcome does the source give for `CC(C)Cc1ccc(C(C)C(=O)O)cc1` (stereo not given) here?
Answer: The outcome was “inactive”.

Question: Which outcome does the source give for `CCCCC/C=C\C=C\C(=O)OCC` here?
Answer: Its outcome is “inactive”.

Question: Which outcome does the source give for `C1=COCCC1` here?
Answer: The outcome was “inactive”.

Question: With `Cc1cc(O)c2c(c1)C(=O)c1cc(O)cc(O)c1C2=O` as the compound, how does the AC50 read?
Answer: Its AC50 is 12 µM (active) and 33.3 µM (active).

Question: `CC(CO)c1ccccc1` (stereo not given) was tested. Which outcome did it give?
Answer: The outcome was “inactive”.

Question: `CCCCCCCC(=O)N(C)C` was tested. Which outcome did it give?
Answer: Its outcome is “inactive”.

Question: For `CC1(C)CC(N)CC(C)(CN)C1` (stereo not given), which outcome is on record?
Answer: Its outcome is “inactive”.

Question: How did the outcome turn out when `CCCC(O)C(CC)CO` (stereo not given) was run?
Answer: The outcome was “inactive”.

Question: Which outcome does the source give for `CC1=CCC(=C(C)C)CC1` here?
Answer: Its outcome is “inactive”.

Question: For `Cc1ccncc1`, which outcome is on record?
Answer: The outcome was “inactive”.

Question: For `CN(C)CCCNCCCN(C)C`, which outcome is on record?
Answer: The outcome was “inactive”.

Question: How did the outcome turn out when `O=[N+]([O-])c1cc(N(CCO)CCO)ccc1NCCO` was run?
Answer: The outcome was “inactive”.

Question: For `CCOC(=O)C(=O)OCC`, which outcome is on record?
Answer: The outcome was “inactive”.

Question: With `O=C(c1ccc(OCCN2CCCCC2)cc1)c1c(-c2ccc(O)cc2)sc2cc(O)ccc12` as the compound, how does the AC50 read?
Answer: The AC50 was 74.5 µM (active) and 71.4 µM (active) and 26.1 µM (active).

Question: For `NCCN1CCNCC1`, which outcome is on record?
Answer: The outcome was “inactive”.

Question: Which outcome does the source give for `CCCCCC#CC(=O)OC` here?
Answer: The outcome was “inactive”.

Question: For `C=CC(C)CCCC(C)(C)O` (stereo not given), which outcome is on record?
Answer: Its outcome is “inactive”.

Question: With `COC(=O)c1cccc(C(=O)OC)c1` as the compound, how does the outcome read?
Answer: Its outcome is “inactive”.

Question: With `CC(=O)CCc1ccc(O)cc1` as the compound, how does the outcome read?
Answer: Its outcome is “inactive”.

Question: With `CC(C)CCCC(C)(C)O` as the compound, how does the outcome read?
Answer: Its outcome is “inactive”.

Question: For `O=C(O)C1=NN(c2ccc(S(=O)(=O)O)cc2)C(=O)C1`, which outcome is on record?
Answer: Its outcome is “inactive”.

Question: How did the outcome turn out when `ClCCOCCOCCCl` was run?
Answer: Its outcome is “inactive”.

Question: How did the outcome turn out when `COC(=O)c1ccc(C(=O)OC)cc1` was run?
Answer: Its outcome is “inactive”.

Question: For `c1ccc(OCCOc2ccccc2)cc1`, which outcome is on record?
Answer: The outcome was “inactive”.

Question: `CC1=CC(C)C(C=O)C(C)C1` (stereo not given) (tested in a mixture with another compound) was tested. Which outcome did it give?
Answer: The outcome was “inactive”.

Question: With `CC(C)Cc1ccccc1` as the compound, how does the outcome read?
Answer: The outcome was “inactive”.
